The antibiotic and cytotoxicity screens of Wong et al. (2023)
About 3,300 (8.5%) of roughly 39,000 compounds were called active. Many of the other results were omitted from the sample, so actives are more common in it than they were.

Each molecule was assayed on HepG2 (assay: cytotoxicity call (relative viability < 0.9)). Conditions: 10 µM.

Which cytotoxicity call does the source give for Cc1ccc(S(=O)(=O)N(C)C[C@H]2Oc3c(NC(=O)Nc4ccc(C(F)(F)F)cc4)cccc3C(=O)N([C@@H](C)CO)C[C@H]2C)cc1 here?
Its cytotoxicity call is “active”.

With COc1cc(C=CC(N)=O)cc(OC)c1OC as the molecule, how does the cytotoxicity call read?
Its cytotoxicity call is “active”.

COc1cccc(-c2ccc3n(c2=O)C[C@H]2[C@H](CO)[C@@H](C(=O)NCC4CC4)[C@@H]3N2S(C)(=O)=O)c1 was tested. Which cytotoxicity call did it give?
Its cytotoxicity call is “inactive”.

Which cytotoxicity call does the source give for CN1C(=O)c2cc(NC(=O)Cc3cccs3)ccc2OC[C@@H]2O[C@H](CC(=O)NCc3ccc(-c4ccccc4)cc3)CC[C@@H]21 here?
Its cytotoxicity call is “active”.

O=C(O)C=CC(=O)O.OCCOCCN1CCN(C2=Nc3ccccc3Sc3ccccc32)CC1 was tested. Which cytotoxicity call did it give?
Its cytotoxicity call is “inactive”.

With C[C@H]1CN([C@@H](C)CO)C(=O)Cc2cc(NC(=O)Nc3cccc4ccccc34)ccc2O[C@@H]1CN(C)Cc1ccc(Cl)c(Cl)c1 as the molecule, how does the cytotoxicity call read?
The cytotoxicity call was “inactive”.

How did the cytotoxicity call turn out when Cc1ccc(S(=O)(=O)N(C)C[C@@H]2OCCCC[C@H](C)Oc3ccc(NC(=O)Nc4ccc(F)cc4)cc3C(=O)N([C@@H](C)CO)C[C@H]2C)cc1 was run?
The cytotoxicity call was “inactive”.

How did the cytotoxicity call turn out when O=C(C[C@@H]1CC[C@@H]2[C@H](COC[C@H](O)CN2C(=O)Nc2ccc(Cl)cc2)O1)NCCc1ccncc1 was run?
Its cytotoxicity call is “inactive”.

With C/C=C/c1cccc(-c2nc(C(=O)NCc3cccc(OC)c3)cc3c2[C@@H](CCO)N([S@](=O)C(C)(C)C)C3)c1 as the molecule, how does the cytotoxicity call read?
The cytotoxicity call was “inactive”.

Which cytotoxicity call does the source give for O=C1N[C@@H](c2ccccc2)COCc2cn(nn2)CC[C@@H](Cc2ccc(C(F)(F)F)cc2)C(=O)N[C@@H](c2ccccc2)COCc2cn(nn2)CC[C@H]1Cc1ccc(C(F)(F)F)cc1 here?
Its cytotoxicity call is “inactive”.

For C[C@H]1CN([C@@H](C)CO)C(=O)Cc2cc(NC(=O)CCN3CCOCC3)ccc2O[C@H]1CN(C)Cc1ccc(C(=O)O)cc1, which cytotoxicity call is on record?
The cytotoxicity call was “inactive”.

Which cytotoxicity call does the source give for C[C@@H]1CN([C@H](C)CO)C(=O)Cc2cc(NC(=O)Nc3ccccc3)ccc2O[C@@H]1CN(C)Cc1ccc(C(=O)Nc2ccccc2N)cc1 here?
The cytotoxicity call was “active”.

How did the cytotoxicity call turn out when Cc1noc(C)c1NC(=O)N(C)C[C@H]1Oc2c(NC(=O)C3CCOCC3)cccc2C(=O)N([C@@H](C)CO)C[C@@H]1C was run?
The cytotoxicity call was “inactive”.

N#Cc1cnc2c(C(N)=O)cnn2c1N was tested. Which cytotoxicity call did it give?
Its cytotoxicity call is “inactive”.

CCCNC(=O)Nc1ccc2c(c1)C(=O)N(C)C[C@@H](OC)[C@H](C)CN(C(=O)C1CCOCC1)[C@@H](C)CO2 was tested. Which cytotoxicity call did it give?
The cytotoxicity call was “inactive”.

C[C@@H]1CN([C@@H](C)CO)C(=O)c2cc(NS(=O)(=O)c3cccs3)ccc2O[C@@H]1CN(C)Cc1ccc(-c2ccccc2)cc1 was tested. Which cytotoxicity call did it give?
Its cytotoxicity call is “inactive”.

For O=C(Cc1ccncc1)Nc1ccc2c(c1)[C@H]1C[C@H](CC(=O)N3CCc4ccccc4C3)O[C@H](CO)[C@H]1O2, which cytotoxicity call is on record?
Its cytotoxicity call is “inactive”.

Which cytotoxicity call does the source give for COc1ccc(NC(=O)N(C)C[C@@H]2OCCCC[C@@H](C)Oc3ccc(NC(=O)C4CCCCC4)cc3C(=O)N([C@@H](C)CO)C[C@@H]2C)cc1 here?
The cytotoxicity call was “inactive”.

With C[C@@H]1CN([C@@H](C)CO)C(=O)Cc2cc(NC(=O)C3CCCCC3)ccc2O[C@H]1CN(C)Cc1ccc(-c2ccccc2)cc1 as the molecule, how does the cytotoxicity call read?
Its cytotoxicity call is “inactive”.

CC(=O)NCC(=O)N1CCC2(CC1)C(=O)N(CC1CC1)CCN2C was tested. Which cytotoxicity call did it give?
The cytotoxicity call was “inactive”.

How did the cytotoxicity call turn out when Cc1noc(C)c1NC(=O)Nc1ccc2c(c1)C(=O)N([C@@H](C)CO)C[C@H](C)[C@@H](CN(C)Cc1ccncc1)OCCCC[C@H](C)O2 was run?
Its cytotoxicity call is “inactive”.

How did the cytotoxicity call turn out when C[C@H]1CN([C@@H](C)CO)C(=O)c2c(c3ccccc3n2C)-c2ccccc2CO[C@@H]1CN(C)Cc1ccc2c(c1)OCCN2C was run?
The cytotoxicity call was “active”.

For C[C@H]1CN([C@@H](C)CO)C(=O)c2cc(NC(=O)CCCN(C)C)ccc2O[C@@H]1CN(C)S(=O)(=O)c1cn(C)cn1, which cytotoxicity call is on record?
Its cytotoxicity call is “inactive”.

Which cytotoxicity call does the source give for C[C@H]1CN([C@@H](C)CO)C(=O)c2cc(NC(=O)Cn3cnnn3)ccc2O[C@@H]1CN(C)Cc1ccc2c(c1)OCO2 here?
Its cytotoxicity call is “inactive”.

How did the cytotoxicity call turn out when C[C@@H]1CCCCO[C@@H](CN(C)Cc2ccc(C(F)(F)F)cc2)[C@@H](C)CN([C@@H](C)CO)C(=O)c2cc(NC(=O)CCCN(C)C)ccc2O1 was run?
The cytotoxicity call was “inactive”.

With Cc1noc(C)c1NC(=O)N(C)C[C@@H]1Oc2c(NC(=O)C3CC3)cccc2C(=O)N([C@H](C)CO)C[C@@H]1C as the molecule, how does the cytotoxicity call read?
The cytotoxicity call was “inactive”.

With C[C@@H]1CN([C@@H](C)CO)C(=O)c2cc(NC(=O)Nc3ccc(C(F)(F)F)cc3)ccc2O[C@H]1CN(C)CC1CCCCC1 as the molecule, how does the cytotoxicity call read?
The cytotoxicity call was “active”.

For C[C@H]1CN([C@@H](C)CO)S(=O)(=O)c2ccc(C3=CCCCC3)cc2O[C@@H]1CN(C)S(=O)(=O)c1cn(C)cn1, which cytotoxicity call is on record?
Its cytotoxicity call is “inactive”.

With CC(C)NC(=O)N(C)C[C@@H]1Oc2c(NC(=O)C3CCCCC3)cccc2C(=O)N([C@H](C)CO)C[C@@H]1C as the molecule, how does the cytotoxicity call read?
The cytotoxicity call was “inactive”.

C[C@H](CO)N1C[C@H](C)[C@H](CN(C)S(=O)(=O)c2ccc(Cl)cc2)Oc2c(NC(=O)Nc3ccc(C(F)(F)F)cc3)cccc2C1=O was tested. Which cytotoxicity call did it give?
Its cytotoxicity call is “inactive”.

CC(C)NC(=O)Nc1ccc2c(c1)C(=O)N([C@H](C)CO)C[C@H](C)[C@@H](CN(C)CC1CCCCC1)OCCCC[C@H](C)O2 was tested. Which cytotoxicity call did it give?
Its cytotoxicity call is “inactive”.

With C[C@H](CO)N1C[C@H](C)[C@H](CN(C)CC2CCCCC2)OCCCC[C@H](C)Oc2ccc(NC(=O)C3CCCCC3)cc2C1=O as the molecule, how does the cytotoxicity call read?
The cytotoxicity call was “inactive”.

How did the cytotoxicity call turn out when C[C@@H]1CN([C@H](C)CO)C(=O)c2cccc(NC(=O)CCCCCC(=O)Nc3ccccc3N)c2O[C@H]1CN(C)Cc1ccc(Oc2ccccc2)cc1 was run?
The cytotoxicity call was “inactive”.

Which cytotoxicity call does the source give for C[C@@H]1CN([C@H](C)CO)C(=O)c2cccc(NC(=O)NC3CCCCC3)c2O[C@H]1CN(C)Cc1ccc(-c2ccccc2)cc1 here?
The cytotoxicity call was “inactive”.

How did the cytotoxicity call turn out when C[C@@H]1CCCCO[C@H](CN(C)Cc2ccc(C(F)(F)F)cc2)[C@H](C)CN([C@@H](C)CO)C(=O)c2cc(NC(=O)CCC(F)(F)F)ccc2O1 was run?
Its cytotoxicity call is “active”.

Which cytotoxicity call does the source give for C[C@H](CO)N1C[C@H](C)[C@@H](CN(C)Cc2ccc(Oc3ccccc3)cc2)Oc2ccc(NC(=O)Nc3ccc4c(c3)OCO4)cc2CC1=O here?
Its cytotoxicity call is “inactive”.

With C[C@@H]1CCCCO[C@@H](CN(C)Cc2ccccc2)[C@@H](C)CN([C@H](C)CO)C(=O)c2cc(NC(=O)CCCCCC(=O)Nc3ccccc3N)ccc2O1 as the molecule, how does the cytotoxicity call read?
The cytotoxicity call was “inactive”.

How did the cytotoxicity call turn out when C[C@H]1CCCCO[C@@H](CN(C)Cc2ccccc2)[C@@H](C)CN([C@@H](C)CO)C(=O)c2cc(NC(=O)Nc3ccc(F)cc3)ccc2O1 was run?
Its cytotoxicity call is “active”.

Which cytotoxicity call does the source give for C[C@@H]1CN([C@H](C)CO)C(=O)c2cc(NC(=O)Cc3ccccc3)ccc2O[C@H]1CN(C)Cc1ccc(C(F)(F)F)cc1 here?
The cytotoxicity call was “inactive”.

How did the cytotoxicity call turn out when CC(C)NC(=O)N(C)C[C@@H]1Oc2ccc(NC(=O)Nc3ccc4c(c3)OCO4)cc2C(=O)N([C@H](C)CO)C[C@H]1C was run?
Its cytotoxicity call is “inactive”.

How did the cytotoxicity call turn out when COc1ccc(NC(=O)Nc2ccc3c(c2)CC(=O)N([C@H](C)CO)C[C@@H](C)[C@@H](CN(C)Cc2ccc(C(F)(F)F)cc2)O3)cc1 was run?
The cytotoxicity call was “active”.

With O=C(CN1CCOCC1)NCC[C@@H]1CC[C@@H](NC(=O)c2ccccc2F)[C@@H](CO)O1 as the molecule, how does the cytotoxicity call read?
The cytotoxicity call was “inactive”.

COc1ccc(NC(=O)Nc2cccc3c2O[C@@H](CN(C)C(=O)Nc2ccc(C(F)(F)F)cc2)[C@H](C)CN([C@@H](C)CO)C3=O)cc1 was tested. Which cytotoxicity call did it give?
The cytotoxicity call was “inactive”.

For COc1ccc(S(=O)(=O)N[C@H]2CC[C@@H](CCNC(=O)CN3CCOCC3)O[C@H]2CO)cc1, which cytotoxicity call is on record?
The cytotoxicity call was “inactive”.

COc1cc2c(cc1OC)C1C(=O)c3c(O)cc4c(c3OC1CO2)C=CC(C)(C)O4 (stereo not drawn) [alpha-TOXICAROL (dl) ] was tested. Which cytotoxicity call did it give?
Its cytotoxicity call is “active”.

Which cytotoxicity call does the source give for CC=Cc1ccc2n(c1=O)C[C@H]1[C@H](CO)[C@@H](C(=O)NC3CCC3)N(S(C)(=O)=O)[C@@H]21 here?
Its cytotoxicity call is “inactive”.

Which cytotoxicity call does the source give for C[C@H]1CN([C@@H](C)CO)C(=O)c2cc(NC(=O)Cn3cnnn3)ccc2O[C@H]1CN(C)C(=O)Nc1ccccc1 here?
The cytotoxicity call was “active”.
